Rac1 mut GTP: alters GTP binding to activated mutant human Rac1 | P63000 | AID 764 | GST-Rac1 activated beads, fluorescent GTP binding, flow cytometry; actives lie on both sides; 100% means binding = to untreated wells | actives 0.11% (n = 190,000) | percent activity (GTP binding), % at 10 µM;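 active = GTP binding at least 20 percentage points away from the 100% baseline, in either direction, so actives lie on both sides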
Rac1 wt GTP bind: modulators of human Rac1 wildtype GTP binding. P63000. GST-Rac1 beads, fluorescent GTP binding, flow cytometry; actives lie on both sides; 0 = cold GTP competed, 100 = untreated. GTP binding activity (% of control), % at 10 µM. actives 0.27% (n = 190,000);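 active = GTP binding activity at least 20 points away from the 100% control level, either lower or higher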
Cdc42 wt: human Cdc42 wildtype GTP binding change, either direction; P60953; percent activity (GTP binding), % at 10 µM; GST-Cdc42 beads, Bodipy-GTP binding, flow cytometry; actives lie on both sides; actives 0.2% (n = 190,000);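 active = percent activity GTP binding at least 20 points away from the 100% baseline, either down as inhibitor or up as activator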;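 note: median bead fluorescence of bound Bodipy-FL-GTP at 100 nM; below 100% means less GTP binding so inhibitor and above means activator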
Target sequence (P60953 whole entry, looked up): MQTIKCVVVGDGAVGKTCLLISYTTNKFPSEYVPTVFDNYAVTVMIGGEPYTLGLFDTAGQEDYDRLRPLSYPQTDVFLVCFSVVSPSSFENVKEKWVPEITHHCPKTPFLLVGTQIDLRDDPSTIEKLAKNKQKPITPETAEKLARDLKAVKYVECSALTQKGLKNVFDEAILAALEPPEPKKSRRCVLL
HRas wt GTP: changes GTP binding to wildtype human HRas; GST-Ras wt beads, Bodipy-FL-GTP binding, flow cytometry; actives lie on both sides; P01112; actives 0.14% (n = 190,000); GTP binding activity, % at 10 µM;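 active = GTP binding activity at least 20% away from the 100% baseline, either lowered as inhibitor or raised as activator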
Target sequence (P01112 whole entry, looked up): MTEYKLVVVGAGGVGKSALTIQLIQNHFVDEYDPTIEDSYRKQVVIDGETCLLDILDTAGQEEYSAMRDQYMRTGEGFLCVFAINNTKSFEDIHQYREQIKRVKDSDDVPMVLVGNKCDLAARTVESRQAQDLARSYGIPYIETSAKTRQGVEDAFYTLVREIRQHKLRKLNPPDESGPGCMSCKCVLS
Rab2 wt GTP: changes GTP binding to wildtype dog Rab2A, up or down. P61105. GST-Rab2 wt beads, Bodipy-GTP binding, flow cytometry. GTP binding activity, % at 10 µM. actives 0.19% (n = 190,000);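 active = GTP binding activity at least 20 points away from 100%, either lowered or raised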
Rab7 wt modul: alters GTP binding to wildtype dog Rab7. GTP binding activity (percent of control), % at 10 µM. GST-Rab7 beads, fluorescent GTP binding, flow cytometry; actives lie on both sides; untreated = 100%, excess cold GTP = 0%. AID 758. actives 0.055% (n = 190,000);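 active = fluorescent GTP binding to Rab7 beads changed by at least 20 points from the 100% baseline, either direction, mostly lower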;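 note: median green fluorescence of bound Bodipy-FL-GTP per Rab7 bead population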
Hits are given with their value; 0 = inactive; [ ] = remark or other dose. A selection: hits, their analogues and other compounds. The true share with any hit is near 0.4%.

SMILES	Rac1 mut GTP	Rac1 wt GTP bind	Cdc42 wt	HRas wt GTP	Rab2 wt GTP	Rab7 wt modul
O=C(NNc1nc(-c2ccccc2)c2cc(Br)ccc2n1)c1ccc(S(=O)(=O)N2CCCCC2)cc1	0	0	0	0	0	0
COc1ccc(CNc2nc3c(c(=O)n(Cc4ccc(Cl)cc4)c(=O)n3C)n2C)cc1	0	0	79	0	78	0
O=c1c2ccccc2nc2c3ccccc3c(NCCO)nn12	78	63	58	62	62	0
Clc1ccc(CN(Cc2ccc(Cl)cc2)c2nn[nH]n2)cc1	77	0	0	0	0	0
CCOC(=O)Cn1c(=O)c2c(nc(N3CCCCC3)n2C)n(C)c1=O	0	142[activator]	123[activator]	0	0	0
Cc1nnc(NC(=O)CSc2ccc3nnc(-c4ccccn4)n3n2)s1	0	0	0	0	0	0
CCOc1ccc(NCc2ccccc2OCc2cccc(F)c2)cc1	0	129.0[activator]	0	0	0	0
Nc1c(S(=O)(=O)c2ccccc2)c2nc3ccccc3nc2n1/N=C/c1cccc(O)c1	0	0	74	73	70	0
CC1CCN(c2ncccc2C(=O)O)CC1	129[activator]	156[activator]	141[activator]	128[activator]	130[activator]	125[activator]
COc1ccc(C(=O)/C=C/Nc2ccc(S(=O)(=O)Nc3nc(C)cc(C)n3)cc2)cc1OC	0	79	0	0	0	0
COc1ccc(N2C(=O)C3C4C=CC(C4)C3C2=O)nn1 (configuration not stated)	0	0	0	0	0	0
CCOC(=O)C(C(=O)OCC)c1cc(Br)c2noc3c2c1C(=O)c1ccccc1-3	0	0	0	0	0	0
O=C(Nc1nnc(CC(=O)N2CCOCC2)s1)c1cccs1	0	0	0	0	0	0
COc1cc2c(cc1OC)-c1cc(NC3CCCCCC3)nc(=O)n1CC2	0	0	77.0	75.0	75.0	0
O=C(NCCc1c[nH]c2ccccc12)OCCSS(=O)(=O)O	0	0	0	0	0	0
c1ccc(OCc2nc(-c3cccs3)no2)cc1	0	0	0	0	0	0
COc1ccc(C(=O)N2CCOC23CCN(c2ncccn2)CC3)cc1	0	0	0	0	0	0
O=[N+]([O-])c1ccccc1/C=N/N1CCN(c2ccncc2S(=O)(=O)N2CCCCC2)CC1	0	0	0	0	0	0
COc1ccc(/C=C/C(=O)NC(C)CCc2ccccc2)cc1 (configuration not stated)	0	0	0	0	0	0
O=c1c2ccccc2nc2c3ccccc3c(NCc3cccnc3)nn12	0	69	72	75	72	0
CCOC(=O)c1cnc(SCc2ccc(C)cc2)nc1N	0	120[activator]	0	0	0	0
Cc1cc(C)nc(NS(=O)(=O)c2ccc(N/C=C/C(=O)c3ccc(Cl)cc3)cc2)n1	0	0	0	0	0	0
CCn1c(O)c(/C=C/C=C/C=Nc2ccccc2)sc1=S	0	0	0	0	0	0
CCOC(=O)C1CCN(S(=O)(=O)c2cccc(-c3csc(C)n3)c2)CC1	0	0	0	0	0	0
O=C(c1ccc(-c2nnc(Nc3ccccc3)c3ccccc23)cc1)N1C[C@H]2C[C@H](C1)c1cccc(=O)n1C2	0	0	0	0	0	0
SMILES	Rac1 mut GTP	Rac1 wt GTP bind	Cdc42 wt	HRas wt GTP	Rab2 wt GTP	Rab7 wt modul
Nc1c(S(=O)(=O)c2ccccc2)c2nc3ccccc3nc2n1C1CC1	0	78	0	0	0	0
O=C(O)c1ccc(/C=N/NC(=O)c2cc(-c3ccc4c5c(cccc35)CC4)n[nH]2)cc1	0	76	78	0	0	0
N#CC1=C(N)Nc2nc3ccccc3n2C1c1ccc(Cl)cc1 (configuration not stated)	0	0	0	0	0	0
Cc1cc(C)c(C#N)c(SCc2ccccc2)n1	0	0	0	0	0	0
CCCn1nc([N+](=O)[O-])c(C(C#N)c2nc3ccccc3o2)c(Cl)c1=O (configuration not stated)	0	0	0	0	0	0
Oc1ccc(/C=N/Nc2nc(-c3ccc(Cl)cc3)cc(C(F)(F)F)n2)cc1	0	0	0	0	0	0
O=C(CSc1ccc2nnc(-c3cccs3)n2n1)N1CCCC1	0	73	0	0	0	0
CCOC(=O)c1cc(C(=O)OCC)c(=O)[nH]c1N1CCCC1	50	51	56	57	54	24
N#CC(C#N)=C1C=CC=CN1/C(=C\c1ccccc1)C(=O)c1cccs1	0	0	0	0	0	0
CCN(CC)C(=O)Cn1cc(C(=O)C(=O)NCc2ccco2)c2ccccc21	0	0	0	0	0	0
Cc1nc(Nc2ccc(C(=O)O)cc2)nc(Nc2ccc(C(=O)O)cc2)c1[N+](=O)[O-]	77.0	62.0	55.0	60.0	55.0	0
Cc1ccc(/C=N/NC(=O)c2ccc(Cn3cc([N+](=O)[O-])cn3)o2)cc1	0	0	0	0	0	0
O=C(CSc1ccc2nnc(-c3ccncc3)n2n1)Nc1nccs1	0	71	79	0	0	0
CSc1ccc(S(=O)(=O)Nc2ccc(N3CCOCC3)c(Cl)c2)cc1	0	0	0	0	0	0
CCOc1cccc(Nc2cc3n(c(=O)n2)CCc2cc(OC)c(OC)cc2-3)c1	0	78.0	0	0	0	0
Cc1ccc(-c2ccc(/C=C(\C#N)C(=O)Nc3cc(C)nn3-c3ccccc3)o2)cc1	120[activator]	0	0	127[activator]	0	0
Cc1ccc(C)n1N1C(=O)/C(=C\c2ccc(Cl)cc2)SC1=S	0	0	0	0	0	0
COc1ccc(CC(=O)Nc2ccc(C(=O)Nc3nccs3)cc2)cc1OC	0	0	73	77	73	0
COc1cc(/C=N/Nc2ccc(S(N)(=O)=O)cc2)cc(OC)c1OC	0	79	0	0	0	0
CCOC(=O)C1=C(N)OC2=C(C(=O)CCC2)C1c1ccco1 (configuration not stated)	0	0	0	0	0	0
N#Cc1c(Nc2ccccc2)c(/C=N/N=C/c2ccccc2)c[nH]c1=O	0	75.0	0	76.0	0	0
O=C1c2ccccc2-c2onc3ccc(Oc4ccccc4)c1c23	68	79	78	0	79	0
NC(=S)N=Nc1c(O)[nH]c2ccccc12	0	0	0	0	0	0
COc1ccc(CCNC(=O)C2CCCN2C(=O)NC2CCCCC2)cc1OC (configuration not stated)	0	143[activator]	141[activator]	122[activator]	128[activator]	0
CCNC(=S)N=Nc1c(O)[nH]c2ccc([N+](=O)[O-])cc12	0	58.0	65.0	67.0	65.0	0
COCCNc1nc2c(c(=O)n(Cc3ccc(OC)cc3)c(=O)n2C)n1C	0	0	0	0	0	0
